# Results published in PubChem BioAssay.
# The source made the active and inactive calls.
# Key:
# [1] = test system: PRMT1 (protein arginine N-methyltransferase 1); experiment: PRMT1 binders on small-molecule microarrays, primary screen, biochemical, small-molecule microarray, 635 nm fluorescence (AID 1088); settings: small-molecule microarray binding, higher = more signal;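 note: binding of Prmt1 protein to compounds spotted on small-molecule microarray slides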
# [2] = yeast growth modulation, basal conditions, primary screen, YJM789 clinical isolate, OD600, 24 h (AID 1089);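 note: growth of clinical yeast isolate S. cerevisiae YJM 789 seeded 1000 cells per well; test concentration not given here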; settings: S. cerevisiae YJM789 growth, higher = more signal, called active from +8 up or from −8 down
# [3] = fission yeast growth modulation, primary screen, strain 972, OD600, 24 h, no modulator (AID 1090);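 note: basal condition with compound alone and no growth modifier present; test concentration not given here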; settings: S. pombe 972 growth, higher = more signal, called active from +8 up or from −8 down
# [4] = S. cerevisiae growth modulation with rapamycin, primary screen, strain BY4716, OD600, 96 h (AID 1091); settings: higher = more signal, called active from +8 up or from −8 down; note: test concentration not given here
# [5] = molecular target: Torsin-1A-interacting protein 2 (Homo sapiens) (UniProt Q8NFQ8); experiment: LULL1 binders on small-molecule microarray, primary screen, cell lysate, human LULL1 lysate, 635/667 nm fluorescence (AID 1092); settings: hLULL1 lysate binding, 635 nm fluorescence, higher = more signal;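 note: probe is lysate of COS7 cells overexpressing human LULL1; score merges per-feature 667 nm fluorescence with signal-to-noise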
# Sequence of Torsin-1A-interacting protein 2 (Homo sapiens) (Q8NFQ8 whole entry, looked up): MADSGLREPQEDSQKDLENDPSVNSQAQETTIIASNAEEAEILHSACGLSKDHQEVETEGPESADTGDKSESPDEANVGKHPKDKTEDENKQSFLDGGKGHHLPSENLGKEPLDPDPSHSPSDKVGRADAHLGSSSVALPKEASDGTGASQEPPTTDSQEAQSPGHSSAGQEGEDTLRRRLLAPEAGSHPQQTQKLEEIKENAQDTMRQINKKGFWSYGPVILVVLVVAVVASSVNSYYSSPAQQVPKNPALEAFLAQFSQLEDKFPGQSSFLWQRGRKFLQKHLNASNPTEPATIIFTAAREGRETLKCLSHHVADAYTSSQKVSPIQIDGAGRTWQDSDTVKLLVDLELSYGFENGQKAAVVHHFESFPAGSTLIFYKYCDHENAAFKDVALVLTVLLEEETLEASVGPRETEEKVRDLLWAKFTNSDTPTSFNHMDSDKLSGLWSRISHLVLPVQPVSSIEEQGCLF
# [6] = E. coli growth modulation, two-sided OD650, primary screen, E. coli filamentation project, strain DRC41, 24 h (AID 1093); settings: OD650, 24 h, higher = more signal, called active from +8 up or from −8 down;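 note: MC1000 strain lacking acrAB efflux and sulA so SOS filamentation is blocked; test concentration not given here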
# [7] = small-molecule microarray binders of probe aLefty2, primary screen, biochemical, biotinylated probe, 635/667 nm fluorescence (AID 1094); settings: higher = more signal;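 note: score merges spot fluorescence near 667 nm with spot signal-to-noise ratio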
# [8] = test system: Noggin (protein binding on small-molecule microarray); experiment: Noggin binders on small-molecule microarray, primary screen, biochemical, 635/667 nm fluorescence (AID 1095); settings: 635 nm fluorescence, higher = more signal;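 note: score merges 667 nm feature fluorescence with signal to noise over triplicate slides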
# [9] = molecular target: Neurogenic locus notch homolog protein 3 (Homo sapiens) (UniProt Q9UM47); experiment: NOTCH3 binders on small-molecule microarray, primary screen, biochemical, 635/667 nm fluorescence (AID 1096); settings: NOTCH3 binding, 635 nm fluorescence, higher = more signal
# Sequence of Neurogenic locus notch homolog protein 3 (Homo sapiens) (Q9UM47 whole entry, looked up): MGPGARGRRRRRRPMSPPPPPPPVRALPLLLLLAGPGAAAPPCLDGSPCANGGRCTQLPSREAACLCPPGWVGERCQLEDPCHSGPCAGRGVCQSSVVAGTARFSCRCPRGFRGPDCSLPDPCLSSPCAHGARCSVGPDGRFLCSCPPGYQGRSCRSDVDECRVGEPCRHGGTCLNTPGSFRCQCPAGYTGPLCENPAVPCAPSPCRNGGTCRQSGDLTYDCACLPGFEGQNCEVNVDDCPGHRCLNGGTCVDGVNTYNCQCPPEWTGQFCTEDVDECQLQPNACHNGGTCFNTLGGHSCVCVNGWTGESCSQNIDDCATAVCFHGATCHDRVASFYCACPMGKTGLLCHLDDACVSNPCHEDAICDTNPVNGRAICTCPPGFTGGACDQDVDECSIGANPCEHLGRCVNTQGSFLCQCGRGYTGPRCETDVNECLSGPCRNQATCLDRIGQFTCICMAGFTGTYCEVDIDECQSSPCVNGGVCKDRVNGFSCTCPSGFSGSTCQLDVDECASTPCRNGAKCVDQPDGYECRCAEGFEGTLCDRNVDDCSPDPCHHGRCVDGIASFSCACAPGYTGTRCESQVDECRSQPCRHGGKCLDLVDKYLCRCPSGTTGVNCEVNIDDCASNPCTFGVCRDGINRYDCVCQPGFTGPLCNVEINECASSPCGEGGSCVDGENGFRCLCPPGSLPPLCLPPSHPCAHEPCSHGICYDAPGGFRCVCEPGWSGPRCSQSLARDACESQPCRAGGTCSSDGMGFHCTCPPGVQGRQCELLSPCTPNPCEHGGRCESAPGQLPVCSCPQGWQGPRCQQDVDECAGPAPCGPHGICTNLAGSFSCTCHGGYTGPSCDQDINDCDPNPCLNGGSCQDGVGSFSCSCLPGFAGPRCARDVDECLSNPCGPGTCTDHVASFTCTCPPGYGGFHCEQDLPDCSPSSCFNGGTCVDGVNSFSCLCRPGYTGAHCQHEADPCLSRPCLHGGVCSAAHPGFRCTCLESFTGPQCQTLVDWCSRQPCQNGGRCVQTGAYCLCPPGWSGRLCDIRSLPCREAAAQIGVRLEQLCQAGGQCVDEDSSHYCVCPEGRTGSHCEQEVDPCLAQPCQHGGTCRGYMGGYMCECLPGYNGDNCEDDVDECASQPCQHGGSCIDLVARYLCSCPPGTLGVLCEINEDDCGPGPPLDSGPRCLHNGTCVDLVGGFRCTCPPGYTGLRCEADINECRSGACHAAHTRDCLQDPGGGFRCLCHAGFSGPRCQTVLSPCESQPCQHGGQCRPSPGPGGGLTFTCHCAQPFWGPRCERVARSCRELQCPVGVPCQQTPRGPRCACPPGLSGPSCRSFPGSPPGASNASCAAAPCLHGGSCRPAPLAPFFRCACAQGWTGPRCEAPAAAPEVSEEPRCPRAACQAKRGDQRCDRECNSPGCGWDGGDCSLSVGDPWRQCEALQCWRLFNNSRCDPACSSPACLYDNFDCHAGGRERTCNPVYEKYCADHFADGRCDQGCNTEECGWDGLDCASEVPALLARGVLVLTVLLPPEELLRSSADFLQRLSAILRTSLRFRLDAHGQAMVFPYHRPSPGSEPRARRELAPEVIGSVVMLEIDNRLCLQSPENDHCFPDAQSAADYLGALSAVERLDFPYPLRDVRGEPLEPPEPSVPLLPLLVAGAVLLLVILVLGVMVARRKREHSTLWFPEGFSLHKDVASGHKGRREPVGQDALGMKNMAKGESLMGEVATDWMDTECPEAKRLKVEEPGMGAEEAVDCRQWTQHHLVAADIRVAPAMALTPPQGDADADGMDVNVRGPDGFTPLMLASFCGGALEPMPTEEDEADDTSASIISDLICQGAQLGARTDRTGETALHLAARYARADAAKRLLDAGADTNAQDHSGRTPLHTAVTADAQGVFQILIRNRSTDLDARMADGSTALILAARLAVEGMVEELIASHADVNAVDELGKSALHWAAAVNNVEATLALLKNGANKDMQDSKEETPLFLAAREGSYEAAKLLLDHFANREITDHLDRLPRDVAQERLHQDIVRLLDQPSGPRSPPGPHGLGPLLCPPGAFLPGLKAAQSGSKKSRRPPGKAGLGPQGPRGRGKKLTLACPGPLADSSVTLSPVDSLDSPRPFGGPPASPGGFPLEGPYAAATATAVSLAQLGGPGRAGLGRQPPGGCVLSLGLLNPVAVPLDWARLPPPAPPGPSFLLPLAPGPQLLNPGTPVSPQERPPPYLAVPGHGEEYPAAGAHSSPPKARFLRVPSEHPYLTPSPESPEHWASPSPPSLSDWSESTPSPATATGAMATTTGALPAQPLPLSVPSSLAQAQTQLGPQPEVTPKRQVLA
# [10] = small-molecule microarray binders of probe aEGFR, primary screen, biochemical, biotinylated probe, 635/667 nm fluorescence (AID 1097); settings: higher = more signal;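 note: probe is a biotinylated anti-EGFR antibody binding compounds printed on slides; score combines fluorescence near 667 nm and signal to noise of each spot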
# [11] = test system: Plasmodium falciparum Sir2 (PF13_0152, Sir2A); experiment: pfSir2 binders on small-molecule microarrays, primary screen, biochemical, small-molecule microarray, 635 nm fluorescence (AID 1098); settings: small-molecule microarray binding, fluorescence 635 nm; higher = more signal;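 note: score merges spot fluorescence intensity with its signal-to-noise ratio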
# [12] = small-molecule microarray binders of probe aDKK1, primary screen, biochemical, biotinylated probe, 635/667 nm fluorescence (AID 1099); settings: higher = more signal;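 note: score merges 667nm spot fluorescence with signal to noise across triplicate slides; reference of the scale not given here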
# [13] = small-molecule microarray binders of probe aCHRDL2, primary screen, biochemical, biotinylated probe, 635/667 nm fluorescence (AID 1100); settings: higher = more signal
# [14] = splicing luciferase reporter signal modulators, primary screen, spliceosome inhibition project, cell-based, HEK293, splice +/- reporter (AID 1101); settings: luminescence, 24 h, higher = more signal, called active from +8 up or from −8 down;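 note: HEK293 cells carrying a splicing-competent luciferase reporter gene; test concentration not given here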
# [15] = molecular target: Fibroblast growth factor 10 (Homo sapiens) (UniProt O15520); experiment: FGF10 binders on small-molecule microarrays, primary screen, biochemical, small-molecule microarray, 635 nm fluorescence (AID 1102); settings: FGF10 binding, fluorescence 635 nm, higher = more signal
# Sequence of Fibroblast growth factor 10 (Homo sapiens) (O15520 whole entry, looked up): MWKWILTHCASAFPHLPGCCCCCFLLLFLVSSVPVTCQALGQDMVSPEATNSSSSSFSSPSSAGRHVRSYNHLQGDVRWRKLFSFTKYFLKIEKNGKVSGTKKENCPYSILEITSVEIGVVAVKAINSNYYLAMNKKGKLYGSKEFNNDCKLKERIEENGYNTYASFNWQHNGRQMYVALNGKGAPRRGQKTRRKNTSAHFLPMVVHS
# [16] = test system: glycogen synthase kinase-3 (GSK3A per assay name; protocol says GSK3B); experiment: GSK3 binders on small-molecule microarrays, primary screen, biochemical, small-molecule microarray, 635 nm fluorescence, GSK3A (AID 1103); settings: small-molecule microarray binding, fluorescence 635 nm; higher = more signal; note: the record names both GSK3A and GSK3B
# [17] = molecular target: Epidermal growth factor receptor (Homo sapiens) (UniProt P00533); experiment: EGFR binders on small-molecule microarrays, primary screen, biochemical, small-molecule microarray, 635 nm fluorescence (AID 1104); settings: EGFR binding, higher = more signal;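 note: score merges 667 nm emission intensity with spot signal to noise over triplicate slides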
# Sequence of Epidermal growth factor receptor (Homo sapiens) (P00533 whole entry, looked up): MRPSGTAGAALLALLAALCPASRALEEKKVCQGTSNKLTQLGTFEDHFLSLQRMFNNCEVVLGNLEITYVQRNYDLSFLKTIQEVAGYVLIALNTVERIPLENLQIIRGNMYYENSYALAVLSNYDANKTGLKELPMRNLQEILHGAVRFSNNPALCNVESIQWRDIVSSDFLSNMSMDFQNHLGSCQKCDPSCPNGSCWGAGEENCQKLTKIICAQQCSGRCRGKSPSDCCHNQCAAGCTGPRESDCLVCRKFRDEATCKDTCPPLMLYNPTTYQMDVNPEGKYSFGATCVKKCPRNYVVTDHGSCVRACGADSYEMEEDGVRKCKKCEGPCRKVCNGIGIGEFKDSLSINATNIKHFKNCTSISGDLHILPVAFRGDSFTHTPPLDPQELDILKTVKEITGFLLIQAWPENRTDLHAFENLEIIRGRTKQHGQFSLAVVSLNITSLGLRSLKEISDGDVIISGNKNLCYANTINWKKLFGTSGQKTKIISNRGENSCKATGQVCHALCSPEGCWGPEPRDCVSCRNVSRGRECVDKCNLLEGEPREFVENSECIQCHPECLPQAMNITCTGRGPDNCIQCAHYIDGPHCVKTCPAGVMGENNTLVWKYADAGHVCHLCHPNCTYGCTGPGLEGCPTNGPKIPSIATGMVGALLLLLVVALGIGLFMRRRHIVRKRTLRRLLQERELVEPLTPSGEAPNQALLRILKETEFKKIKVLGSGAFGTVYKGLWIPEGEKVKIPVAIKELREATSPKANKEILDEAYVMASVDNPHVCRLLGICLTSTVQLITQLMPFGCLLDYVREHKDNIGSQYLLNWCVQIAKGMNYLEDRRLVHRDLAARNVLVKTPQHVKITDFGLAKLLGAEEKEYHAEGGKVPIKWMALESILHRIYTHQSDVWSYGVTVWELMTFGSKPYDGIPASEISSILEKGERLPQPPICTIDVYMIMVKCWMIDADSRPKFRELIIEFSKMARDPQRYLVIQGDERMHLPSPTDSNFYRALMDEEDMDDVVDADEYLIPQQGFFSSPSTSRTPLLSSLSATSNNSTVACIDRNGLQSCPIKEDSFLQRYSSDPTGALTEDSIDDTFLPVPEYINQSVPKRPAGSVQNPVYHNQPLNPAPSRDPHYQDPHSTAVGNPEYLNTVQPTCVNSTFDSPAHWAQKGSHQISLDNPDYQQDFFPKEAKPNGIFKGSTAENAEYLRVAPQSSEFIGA
# [18] = molecular target: Follistatin-related protein 3 (Homo sapiens) (UniProt O95633); experiment: FSTL3 binders on small-molecule microarrays, primary screen, biochemical, small-molecule microarray, 635 nm fluorescence (AID 1105); settings: FSTL3 binding, higher = more signal;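 note: score merges emission near 667 nm and signal to noise per printed spot across three slides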
# Sequence of Follistatin-related protein 3 (Homo sapiens) (O95633 whole entry, looked up): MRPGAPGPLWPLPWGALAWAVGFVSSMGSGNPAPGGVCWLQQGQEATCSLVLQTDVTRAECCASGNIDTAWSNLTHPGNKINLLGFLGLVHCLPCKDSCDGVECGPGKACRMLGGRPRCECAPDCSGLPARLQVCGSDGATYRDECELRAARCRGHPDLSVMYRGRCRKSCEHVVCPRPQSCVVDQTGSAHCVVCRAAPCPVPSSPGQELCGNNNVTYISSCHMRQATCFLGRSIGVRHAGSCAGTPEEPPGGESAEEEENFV
# [19] = molecular target: Dickkopf-related protein 1 (Homo sapiens) (UniProt O94907); experiment: DKK1 binders on small-molecule microarrays, primary screen, biochemical, small-molecule microarray, 635 nm fluorescence scan (AID 1106); settings: DKK1 binding, higher = more signal;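 note: score merges emission near 667 nm with signal to noise over three replicate slides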
# Sequence of Dickkopf-related protein 1 (Homo sapiens) (O94907 whole entry, looked up): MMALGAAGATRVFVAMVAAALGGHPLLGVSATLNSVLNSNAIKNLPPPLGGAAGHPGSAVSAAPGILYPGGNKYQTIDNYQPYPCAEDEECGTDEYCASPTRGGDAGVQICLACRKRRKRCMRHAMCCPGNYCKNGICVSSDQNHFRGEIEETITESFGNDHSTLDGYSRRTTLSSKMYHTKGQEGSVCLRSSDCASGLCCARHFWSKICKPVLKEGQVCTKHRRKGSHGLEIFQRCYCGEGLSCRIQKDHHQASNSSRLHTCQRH
# [20] = test system: Inhibin beta A chain (activin A); experiment: INHBA (activin A) binders on microarrays, primary screen, biochemical, small-molecule microarray, 635 nm fluorescence scan (AID 1107); settings: small-molecule microarray binding, higher = more signal;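 note: mouse activin A protein probed at 4.33 µg/mL on printed slides; score merges bound-protein fluorescence near 667 nm with spot signal-to-noise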
SMILES,composite z-score [1],z-score [2],z-score [3],z-score [4],composite z-score [5],z-score [6],composite z-score [7],composite z-score [8],composite z-score [9],composite z-score [10],composite z-score [11],composite z-score [12],composite z-score [13],z-score [14],composite z-score [15],composite z-score [16],composite z-score [17],composite z-score [18],composite z-score [19],composite z-score [20]
O=C1C2C=CC(C(O)c3ccc(I)cc3)N(Nc3ccccc3)C2C(=O)N1c1ccccc1 (stereo not given),1.34,-0.165 (inactive),0.912 (inactive),0.879 (inactive),3.31,-0.882 (inactive),0.265,-0.369,0.82,0.0352,1.1,1.06,1.21,0.189 (inactive),0.455,1.29,0.0244,0.859,0.263,1.06
Nc1cc(Br)ccc1C(=O)O,0.409,-0.585 (inactive),-1.64 (inactive),-0.0096 (inactive),0.568,-1.2 (inactive),-0.0664,0.136,0.332,-0.0961,-0.0113,0.149,-0.155,-0.00991 (inactive),0.339,0.285,0.029,0.111,0.241,0.0301
COc1ccc([Si](C)(C)[C@H]2[C@H](CC(=O)N3Cc4ccccc4C[C@H]3CO)O[C@@]3(C(=O)N(Cc4ccc(N5C(=O)c6cccc7cccc5c67)cc4)c4ccccc43)[C@@H]2C)cc1,1.56,-0.823 (inactive),1.17 (inactive),2.88 (inactive),2.7,0.489 (inactive),-0.178,1.14,1.15,-0.027,0.959,-0.247,-0.0288,-0.91 (inactive),0.884,1.28,0.868,1.31,0.879,0.473
CC(C)C[C@@H]1NC(=O)CNC(=O)[C@@]23C(=O)N[C@@H](Cc4ccccc4)C2[C@H](C)[C@@]2(C)O[C@H]2C3/C=C/C/C=C\CNC1=O (stereo not given in full),1.31,-0.536 (inactive),-0.26 (inactive),-0.0716 (inactive),2.72,-0.461 (inactive),-0.159,0.363,1.01,-0.0828,0.15,-0.212,-0.445,0.426 (inactive),0.569,1.15,0.366,1.04,0.568,1.25
Cc1ccccc1C(O)C1C=CC2C(=O)N(c3ccccc3)C(=O)C2N1Nc1ccc([N+](=O)[O-])cc1 (stereo not given),1.45,-0.715 (inactive),0.796 (inactive),2.67 (inactive),3.39,0.13 (inactive),0.0839,0.327,1.05,0.156,1.3,0.25,0.793,-0.0433 (inactive),0.597,1.29,0.217,1.19,0.0125,0.816
Cc1ccc(C(C)CC(O)C2C=CC3C(=O)N(c4ccccc4)C(=O)C3N2Nc2ccc(C#N)cc2)o1 (stereo not given),1.55,-26 (active),-16.8 (active),-3.16 (inactive),3.46,-0.0931 (inactive),0.188,0.383,1.13,0.122,0.966,0.846,0.539,3.02 (inactive),1.12,1.08,0.202,0.913,-0.0435,0.607
CCCC=C(CCC)[C@@H](NS(=O)(=O)c1cccc2cccnc12)c1ccc(-c2ccccc2)cc1,1.55,-0.221 (inactive),0.114 (inactive),0.638 (inactive),3.61,-0.701 (inactive),0.104,1.07,1.06,0.06,0.757,0.939,0.75,-0.301 (inactive),1,1.32,0.355,0.909,-0.345,-0.278
CN1C(=O)C2C(C1=O)C1C=C(CCCO)C2C(C2CC2)N1Cc1cc2c(cc1Br)OCO2 (stereo not given),0.84,-3.43 (inactive),-1.03 (inactive),-0.932 (inactive),2.82,0.307 (inactive),0.183,0.304,0.699,0.0185,0.553,-0.272,0.288,-0.0854 (inactive),0.357,0.963,-0.0564,-0.0617,0.107,1.36
O=c1cccc(-c2ccco2)o1,1.29,-0.445 (inactive),-0.311 (inactive),0.167 (inactive),0.108,-0.696 (inactive),-0.0963,1.32,0.832,0.0023,1.28,-0.148,-0.617,0.935 (inactive),0.955,0.829,0.693,1.02,1.16,1.24
Cc1ccc([C@H]2C(C(=O)O)=C[C@@H](C(C)(C)C)N2S(=O)(=O)c2ccc(C)cc2)cc1,1.39,-0.225 (inactive),0.289 (inactive),0.118 (inactive),3.25,-1.01 (inactive),0.118,0.101,1.04,0.155,1.03,1.05,1.06,0.0856 (inactive),1.1,1.31,0.0496,1.17,-0.591,0.265
[N-]=[N+]=Nc1ccccc1C[C@]1(C(=O)O)N=C(c2ccc(OCCCO)cc2)O[C@H]1c1ccccc1N=[N+]=[N-],1.43,-0.228 (inactive),-0.896 (inactive),-1.17 (inactive),3.05,0.814 (inactive),0.376,-0.359,0.942,0.0729,0.944,1.06,1.12,-1.55 (inactive),0.445,1.06,0.342,0.546,-0.0824,0.884
C[C@@H]1ON(c2ccc(I)cc2)[C@H](c2ccc(OC(=O)OC(C)(C)C)cc2)[C@H]1C(=O)N1C(=O)OC[C@H]1Cc1ccccc1,1.35,-0.0865 (inactive),-1.73 (inactive),1.9 (inactive),2.08,1.77 (inactive),-0.0736,0.447,1.02,-0.0351,0.718,-0.14,-0.345,-1.78 (inactive),0.367,1.07,0.458,0.872,0.567,0.0676
